# Reference: PubChem BioAssay (Tox21)
# Inconclusive results are not listed. A number with no mark means an inactive call. Activity calls are given as the source filed them. Calls come from the whole dose curve; as a rule, active = well fitted inhibition curve with a large enough effect in the repeat runs; inconclusive = weak or mixed curves; inactive = no such curve, though single readings can be large or run the other way.
# Target: Cytochrome P450 2D6 (Homo sapiens) (UniProt P10635)
# Assay: Cytochrome P450 Family 2 Subfamily D Member 6 (CYP2D6) small molecule antagonists: luciferase reporter qHTS assay (AID 1671196); note: nearly all actives have a fitted effect of over 50% in size
# Details: P450-Glo CYP2D6 enzyme assay, luciferin luminescence, 1 h; series mostly up to 115 µM; activity change, negative = inhibition: at the top concentration
# Source text: U.S. Tox21 Program National Center for Advancing Translational Sciences [NCATS] U.S. Environmental Protection Agency [EPA] National Institutes of Environmental Health Sciences [NIEHS] National Toxicology Program [NTP] U.S. Food and Drug Administration [FDA] Tox21 Assay Overview: Cytochrome P450 (CYP) enzymes are membrane-bound hemeproteins that play a key role in metabolism of drugs and xenobiotics. Evaluation of the effect of chemicals on CYP isozymes is useful to minimize the adverse drug reactions and toxicities in drug development process. Tox21 chemicals were tested for their effect on CYP enzyme activities by using P450-Glo (TM) screening systems (Promega Corporation, Madison, WI). These systems provide a luminescent method containing proluciferin substrates and are converted to luciferin products by CYP isozymes. The luciferin products formed are detected with a luciferin detection reagent, and the amount of light produced is proportional to CYP activity. P450-Glo (TM) CYP2D6 screening system (Catalog. No. V9890) was used to detect the compounds that interfere in CYP2D6 activity.
# Tox21 Assay Protocol Summary: Two ul of enzyme-substrate mix was dispensed into medium binding white/solid 1536-well plates (Greiner Bio-One North America Inc., Monroe, NC) using a BioRaptr Flying Reagent Dispenser (FRD, Beckman Coulter, Brea, CA). […] The assay plates were incubated at room temperature for 10 min. Then 2 ul of NADPH regeneration solution was added to each well of the assay plates using an FRD and incubated at room temperature for 1 h. The reaction was stopped by adding 4 ul of detection reagent using an FRD and after 20 min incubation at room temperature the luminescence signal was measured using a ViewLux plate reader (Perkin Elmer, Shelton, CT). Data were expressed as relative luminescence units.
# % is set by controls: 0 for no effect and ±100 for the full control effect; potency is the fitted concentration of half-maximal effect.
# Sequence of Cytochrome P450 2D6 (Homo sapiens) (P10635 whole entry, looked up): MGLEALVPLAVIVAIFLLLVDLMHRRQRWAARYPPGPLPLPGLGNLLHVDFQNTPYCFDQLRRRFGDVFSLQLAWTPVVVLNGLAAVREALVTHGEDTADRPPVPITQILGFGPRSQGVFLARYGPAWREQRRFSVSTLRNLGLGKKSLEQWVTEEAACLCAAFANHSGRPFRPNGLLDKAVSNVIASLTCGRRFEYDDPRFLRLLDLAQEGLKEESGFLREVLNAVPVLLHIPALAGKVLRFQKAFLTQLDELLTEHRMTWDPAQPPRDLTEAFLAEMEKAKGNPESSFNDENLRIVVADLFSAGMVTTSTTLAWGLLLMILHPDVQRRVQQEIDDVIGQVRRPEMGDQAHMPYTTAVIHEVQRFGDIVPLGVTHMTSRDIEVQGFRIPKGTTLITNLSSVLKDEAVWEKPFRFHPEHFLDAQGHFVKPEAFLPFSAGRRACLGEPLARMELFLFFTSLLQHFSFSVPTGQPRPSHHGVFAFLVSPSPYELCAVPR
Structure (SMILES),Potency,"activity change, negative = inhibition"
CCN(CC)C(C)C(=O)c1ccccc1 (stereo not given),19.5 µM (active),–
CC(C(O)c1ccccc1)N(C)C/C=C/c1ccccc1 (stereo not given),0.0871 µM (active),–
CC(COc1ccc(Oc2ccccc2)cc1)Oc1ccccn1 (stereo not given),–,-16.8%
CC1CCC(=O)O1 (stereo not given),–,-9.18%
Nc1ccccc1Cl,6.87 µM (active),–
CC(C)[N+](=O)[O-],–,-5.42%
O=C(Nc1ccccc1)N(Cc1ccc(Cl)cc1)C1CCCC1,12.6 µM (active),–
CC(N)=S,–,-17%
O=[N+]([O-])c1cccc2c([N+](=O)[O-])cccc12,11.3 µM (active),–
CCCSC(=O)N(CCC)CCC,–,-7.4%
OC(c1ccccc1)(c1ccccc1)C1CCNCC1,12.3 µM (active),–
CCCSP(=O)(OCC)Oc1ccc(Br)cc1Cl (stereo not given),15.4 µM (active),–
C[C@@H]1CN(C2CCC(C#N)(c3ccc(F)cc3)CC2)CC[C@]1(C(=O)O)c1ccccc1 (stereo not given in full),1.55 µM (active),–
c1ccc(N2CCNCC2)cc1,–,-13.2% [at 53 µM]
CCN(CC)CCOC(=O)C(C)(c1ccccc1)c1ccccc1,1.55 µM (active),–
CSc1nc(N=[N+]=[N-])nc(NC(C)C)n1,–,-15.7%
CSc1ccc(C(=O)C(C)(C)N2CCOCC2)cc1,2.52 µM (active),–
N#CCCC#N,–,-9.77%
N#CC(Cl)(Cl)Cl,69.2 µM (active),–
O=NN1CCCCC1,–,-10.6%

Structure (SMILES),Potency,"activity change, negative = inhibition"
O=[N+]([O-])c1ccc(CBr)cc1,–,-14.5%
Nc1n[nH]c(N)n1,–,-8.86%
COc1ccc2c(c1OC)CN1CCc3cc4c(cc3C1C2)OCO4 (stereo not given),0.246 µM (active),–
CCOP(=S)(OCC)SCSc1ccc(Cl)cc1,11.2 µM (active),–
CCOC(=O)C(c1c(O)c2ccccc2oc1=O)c1c(O)c2ccccc2oc1=O,–,-6.29% [at 53 µM]
CCCSC(=O)Cl,–,-2.55%
ClC(Cl)(Cl)C(Cl)(Cl)Cl,–,-1.01%
O=S(=O)(O)C(F)(F)C(F)(F)C(F)(F)C(F)(F)C(F)(F)C(F)(F)F,–,-17.2%
O=c1oc2ccccc2c(O)c1C1CCCc2ccccc21 (stereo not given),–,-24.1%
ClCCOCOCCCl,–,1.28%
NC1=NC(=O)C(c2ccccc2)O1 (stereo not given),–,0.403% [at 53 µM]
ClCC(Cl)(Cl)Cl,–,-1.57%
Cc1ncsc1CCCl,–,2.05% [at 53 µM]
COC(=O)C(C)Oc1ccc(Oc2ccc(Cl)cc2Cl)cc1 (stereo not given),–,-95.6%
Oc1c(Cl)cccc1Cl,–,-11.1%
O=C(CCN1CC1)OCC(CO)(COC(=O)CCN1CC1)COC(=O)CCN1CC1,–,-0.974%
N#CCNCC#N,–,-12.6%
CNC(=O)Oc1c(C(C)(C)C)cc(C)cc1C(C)(C)C,–,-8.18%
CCOP(=O)(N=C1SCCS1)OCC,–,-22.5%
O=CNC(N1CCN(C(NC=O)C(Cl)(Cl)Cl)CC1)C(Cl)(Cl)Cl (stereo not given),31.7 µM (active),–
